Data published in the supplement of paper PMC9492666.
Where a name gives a salt, the structure may show the parent alone.
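Note: breast cancer cell viability read out with the CCK-8 kit after co-treatment of each compound with the ferroptosis inducer RSL3.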

The compounds below were run on HCC1937 (assay: relative cell viability, compound + RSL3, vs DMSO (fraction of DMSO control); higher = less growth inhibition). Conditions: 72 h.
`c1ccc([C@H]2CN3CCSC3=N2)cc1` [Levamisole hydrochloride] + COC(=O)c1ccc([C@H]2c3[nH]c4ccccc4c3C[C@H](C(=O)OC)N2C(=O)CCl)cc1 [RSL3] showed a relative cell viability of 0.704.
Compound `COC(=O)/C=C/c1cccc(N(Cc2ccc(-c3ccc(N(C)C)cc3)cc2)C(=O)C2CCCCC2)c1` [Fexaramine] + COC(=O)c1ccc([C@H]2c3[nH]c4ccccc4c3C[C@H](C(=O)OC)N2C(=O)CCl)cc1 [RSL3] has a relative cell viability of 0.316.
`O=C(OC(C(F)(F)F)C(F)(F)F)N1CCN(Cc2ccc(C(F)(F)F)cc2N2CCCC2)CC1` + COC(=O)c1ccc([C@H]2c3[nH]c4ccccc4c3C[C@H](C(=O)OC)N2C(=O)CCl)cc1 [RSL3] showed a relative cell viability of 0.928.
`Nc1cccc(S(=O)(=O)N2CCCN(S(=O)(=O)c3ccc4c(c3)OCCO4)CC2)c1` + COC(=O)c1ccc([C@H]2c3[nH]c4ccccc4c3C[C@H](C(=O)OC)N2C(=O)CCl)cc1 [RSL3] gave a relative cell viability of 0.382.
For `COc1cc(N(C)C)cc(CN(C)CCc2ccc([N+](=O)[O-])cc2)c1O` [CDC25 Phosphatase Inhibitor I] + COC(=O)c1ccc([C@H]2c3[nH]c4ccccc4c3C[C@H](C(=O)OC)N2C(=O)CCl)cc1 [RSL3], the relative cell viability was 0.454.
`Cc1nc2c([nH]1)c(=O)n(C)c(=O)n2Cc1ccco1` [Furafylline] + COC(=O)c1ccc([C@H]2c3[nH]c4ccccc4c3C[C@H](C(=O)OC)N2C(=O)CCl)cc1 [RSL3] was tested, and the relative cell viability was 0.399.
For `COc1cccc(-n2c(=O)[nH]c3cc(Cl)n(-c4ccc(-c5cccc(OC)c5O)cc4)c3c2=O)c1` + COC(=O)c1ccc([C@H]2c3[nH]c4ccccc4c3C[C@H](C(=O)OC)N2C(=O)CCl)cc1 [RSL3], the relative cell viability was 0.395.
`CCCCCCCCCCCCCCCC(=O)NCCO` [Palmidrol] + COC(=O)c1ccc([C@H]2c3[nH]c4ccccc4c3C[C@H](C(=O)OC)N2C(=O)CCl)cc1 [RSL3] was tested, and the relative cell viability was 0.655.
For `CCCC[S+]([O-])c1sc2nc(-c3cccs3)cc(-c3ccccc3)c2c1N` (centres undefined) + COC(=O)c1ccc([C@H]2c3[nH]c4ccccc4c3C[C@H](C(=O)OC)N2C(=O)CCl)cc1 [RSL3], the relative cell viability was 0.748.
`CCCCCCCCCCCCCCOc1ccc(C(=O)OCC(=O)N(C)CC(=O)OCC)o1` [Olumacostat Glasaretil] + COC(=O)c1ccc([C@H]2c3[nH]c4ccccc4c3C[C@H](C(=O)OC)N2C(=O)CCl)cc1 [RSL3] gave a relative cell viability of 0.281.
`CN(C)C(=N)NC(=N)N` [Metformin] + COC(=O)c1ccc([C@H]2c3[nH]c4ccccc4c3C[C@H](C(=O)OC)N2C(=O)CCl)cc1 [RSL3] was tested, and the relative cell viability was 0.335.
Work on `CCCc1c(OCCCOc2ccc(OCC(=O)O)cc2)ccc(C(C)=O)c1O` + COC(=O)c1ccc([C@H]2c3[nH]c4ccccc4c3C[C@H](C(=O)OC)N2C(=O)CCl)cc1 [RSL3] yielded a relative cell viability of 0.556.
For `NC(=O)c1ncn([C@@H]2O[C@H](CO)[C@@H](O)[C@H]2O)c1N` [AICAR (Acadesine)] + COC(=O)c1ccc([C@H]2c3[nH]c4ccccc4c3C[C@H](C(=O)OC)N2C(=O)CCl)cc1 [RSL3], the relative cell viability was 0.646.
In the case of `CC(=O)N1CCN(c2ccc(OCC3COC(Cn4ccnc4)(c4ccc(Cl)cc4Cl)O3)cc2)CC1` (centres undefined) [Ketoconazole] + COC(=O)c1ccc([C@H]2c3[nH]c4ccccc4c3C[C@H](C(=O)OC)N2C(=O)CCl)cc1 [RSL3], the relative cell viability is reported as 0.63.
`CCOP(=O)(OCC)C(=Cc1cc(C(C)(C)C)c(O)c(C(C)(C)C)c1)P(=O)(OCC)OCC` + COC(=O)c1ccc([C@H]2c3[nH]c4ccccc4c3C[C@H](C(=O)OC)N2C(=O)CCl)cc1 [RSL3] was tested, and the relative cell viability was 0.274.
`CN(C)c1cccc(-c2c3c(=O)n(-c4ccccc4Cl)[nH]c3cc(=O)n2C)c1` + COC(=O)c1ccc([C@H]2c3[nH]c4ccccc4c3C[C@H](C(=O)OC)N2C(=O)CCl)cc1 [RSL3] showed a relative cell viability of 0.433.
`O=C(Nc1cnccc1Cl)N1CCN(Cc2ccc3c(c2)OC(F)(F)O3)CC1` + COC(=O)c1ccc([C@H]2c3[nH]c4ccccc4c3C[C@H](C(=O)OC)N2C(=O)CCl)cc1 [RSL3] showed a relative cell viability of 0.338.
`CCC(=O)Nc1cccc(Oc2nc(Nc3ccc(N4CCN(C)CC4)cc3OC)ncc2Cl)c1` + COC(=O)c1ccc([C@H]2c3[nH]c4ccccc4c3C[C@H](C(=O)OC)N2C(=O)CCl)cc1 [RSL3] gave a relative cell viability of 0.121.
Work on `CSc1ccc(C(=O)/C=C/c2cc(C)c(OC(C)(C)C(=O)O)c(C)c2)cc1` [Elafibranor] + COC(=O)c1ccc([C@H]2c3[nH]c4ccccc4c3C[C@H](C(=O)OC)N2C(=O)CCl)cc1 [RSL3] yielded a relative cell viability of 0.83.
`CC(C)OC(=O)CCC/C=C\C[C@@H]1[C@@H](CC[C@@H](O)CCc2ccccc2)[C@H](O)C[C@@H]1O` [Latanoprost] + COC(=O)c1ccc([C@H]2c3[nH]c4ccccc4c3C[C@H](C(=O)OC)N2C(=O)CCl)cc1 [RSL3] was tested, and the relative cell viability was 1.03.
Compound `O=C(O)c1cc(F)c2nc(N3[C@@H]4CC[C@H]3C[C@@H](OCc3c(-c5ccccc5OC(F)(F)F)noc3C3CC3)C4)sc2c1` [Tropifexor] + COC(=O)c1ccc([C@H]2c3[nH]c4ccccc4c3C[C@H](C(=O)OC)N2C(=O)CCl)cc1 [RSL3] has a relative cell viability of 0.603.
Compound `O=C(O)c1cc2c(Cl)c(N3CCN(S(=O)(=O)c4c(Cl)cccc4Cl)CC3)ccc2o1` [Vonafexor] + COC(=O)c1ccc([C@H]2c3[nH]c4ccccc4c3C[C@H](C(=O)OC)N2C(=O)CCl)cc1 [RSL3] has a relative cell viability of 0.514.
Compound `Nc1ccc(C(=O)O)c(O)c1` [Aminopar] + COC(=O)c1ccc([C@H]2c3[nH]c4ccccc4c3C[C@H](C(=O)OC)N2C(=O)CCl)cc1 [RSL3] has a relative cell viability of 0.822.
In the case of `C=C[C@H]1CN2CC[C@H]1C[C@@H]2[C@@H](O)c1ccnc2ccc(OC)cc12` [Quinidine sulfate] + COC(=O)c1ccc([C@H]2c3[nH]c4ccccc4c3C[C@H](C(=O)OC)N2C(=O)CCl)cc1 [RSL3], the relative cell viability is reported as 0.439.
Compound `CC(C)c1nc(N(C)S(C)(=O)=O)nc(-c2ccc(F)cc2)c1/C=C/[C@@H](O)C[C@@H](O)CC(=O)O` [Rosuvastatin] + COC(=O)c1ccc([C@H]2c3[nH]c4ccccc4c3C[C@H](C(=O)OC)N2C(=O)CCl)cc1 [RSL3] has a relative cell viability of 0.54.
`O=c1c(O[C@@H]2O[C@H](CO)[C@@H](O)[C@H](O)[C@H]2O)c(-c2ccc(O)cc2)oc2cc(O)cc(O)c12` [Astragalin] + COC(=O)c1ccc([C@H]2c3[nH]c4ccccc4c3C[C@H](C(=O)OC)N2C(=O)CCl)cc1 [RSL3] gave a relative cell viability of 0.586.
`CC(C)(Oc1ccc(C(=O)c2ccc(Cl)cc2)cc1)C(=O)O` [Choline Fenofibrate] + COC(=O)c1ccc([C@H]2c3[nH]c4ccccc4c3C[C@H](C(=O)OC)N2C(=O)CCl)cc1 [RSL3] showed a relative cell viability of 0.469.
`COC(=O)c1sccc1S(=O)(=O)Nc1ccc(Nc2ccccc2)cc1OC` + COC(=O)c1ccc([C@H]2c3[nH]c4ccccc4c3C[C@H](C(=O)OC)N2C(=O)CCl)cc1 [RSL3] showed a relative cell viability of 0.347.
In the case of `Nn1nnc2ccccc21` [1-Aminobenzotriazole] + COC(=O)c1ccc([C@H]2c3[nH]c4ccccc4c3C[C@H](C(=O)OC)N2C(=O)CCl)cc1 [RSL3], the relative cell viability is reported as 0.528.
Work on `C[C@]12C=CC(=O)N[C@@H]1CC[C@@H]1[C@@H]2CC[C@]2(C)[C@@H](C(=O)Nc3cc(C(F)(F)F)ccc3C(F)(F)F)CC[C@@H]12` [Dutasteride] + COC(=O)c1ccc([C@H]2c3[nH]c4ccccc4c3C[C@H](C(=O)OC)N2C(=O)CCl)cc1 [RSL3] yielded a relative cell viability of 0.53.
Work on `O=C(NNc1ccccc1)c1ccncc1` [PluriSln 1] + COC(=O)c1ccc([C@H]2c3[nH]c4ccccc4c3C[C@H](C(=O)OC)N2C(=O)CCl)cc1 [RSL3] yielded a relative cell viability of 0.418.
`CCc1ccc(N(CC(C)C)S(=O)(=O)c2ccc(OCC3CCOCC3)c(CO)c2)cc1` + COC(=O)c1ccc([C@H]2c3[nH]c4ccccc4c3C[C@H](C(=O)OC)N2C(=O)CCl)cc1 [RSL3] was tested, and the relative cell viability was 0.53.
`O=S(=O)(Nc1ccc(C(O)(C(F)(F)F)C(F)(F)F)cc1)c1cccs1` + COC(=O)c1ccc([C@H]2c3[nH]c4ccccc4c3C[C@H](C(=O)OC)N2C(=O)CCl)cc1 [RSL3] gave a relative cell viability of 0.617.
`CC(=O)O[C@H](CC=C(C)C)C1=CC(=O)c2c(O)ccc(O)c2C1=O` [Acetyl shikonin] + COC(=O)c1ccc([C@H]2c3[nH]c4ccccc4c3C[C@H](C(=O)OC)N2C(=O)CCl)cc1 [RSL3] gave a relative cell viability of 0.665.
`CC[C@@H]1/C=C(\C)C[C@H](C)C[C@H](OC)[C@H]2O[C@@](O)(C(=O)C(=O)N3CCCC[C@H]3C(=O)O[C@H](/C(C)=C/[C@@H]3CC[C@@H](O)[C@H](OC)C3)[C@H](C)[C@@H](O)CC1=O)[C@H](C)C[C@@H]2OC` [Ascomycin] + COC(=O)c1ccc([C@H]2c3[nH]c4ccccc4c3C[C@H](C(=O)OC)N2C(=O)CCl)cc1 [RSL3] showed a relative cell viability of 0.1.
In the case of `Cc1ccc(C)c(OCCCC(C)(C)C(=O)O)c1` [Gemfibrozil] + COC(=O)c1ccc([C@H]2c3[nH]c4ccccc4c3C[C@H](C(=O)OC)N2C(=O)CCl)cc1 [RSL3], the relative cell viability is reported as 0.631.
Work on `O=C(/C=C/c1ccc(/C=C/C(=O)Nc2ccc(C3=NCCN3)cc2)cc1)Nc1ccc(C2=NCCN2)cc1` + COC(=O)c1ccc([C@H]2c3[nH]c4ccccc4c3C[C@H](C(=O)OC)N2C(=O)CCl)cc1 [RSL3] yielded a relative cell viability of 0.296.
In the case of `COc1ccc(N(C(=O)Nc2c(C)cccc2C)c2cc(Nc3ccc(N4CCN(C)CC4)cc3)ncn2)c(OC)c1` + COC(=O)c1ccc([C@H]2c3[nH]c4ccccc4c3C[C@H](C(=O)OC)N2C(=O)CCl)cc1 [RSL3], the relative cell viability is reported as 0.624.
For `CCC1C(O)C2C3CCC(C(C)CCO)C3(C)CCC2C2(C)CCC(O)CC12` (centres undefined) + COC(=O)c1ccc([C@H]2c3[nH]c4ccccc4c3C[C@H](C(=O)OC)N2C(=O)CCl)cc1 [RSL3], the relative cell viability was 0.399.
